PubChem BioAssay (NCI)
About 83,000 compounds went through this panel and 20% of them were active in at least one assay; those are over-represented in the sample as a whole.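 Method: cells in 96-well plates; compound added at one concentration; 48 h incubation; percent growth measured; values under 10 scored active.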 Activity calls are given as the source filed them.

What was measured:
Assay in all cases: NCI-60 one-dose screen, 48 h (100 = growth as untreated, 0 = no growth, -100 = all killed)
Conditions in all cases: 10 µM unless noted
NCI-H23 lung = system: NCI-H23 lung
NCI-H226 lung = system: NCI-H226 lung
NCI-H322M lung = system: NCI-H322M lung
HOP-62 NSCLC = system: HOP-62 NSCLC
NCI-H460 lung = system: NCI-H460 lung
HOP-92 NSCLC = system: HOP-92 NSCLC
NCI-H522 lung = system: NCI-H522 lung
A549/ATCC NSCLC = system: A549/ATCC NSCLC
786-0 renal = system: 786-0 renal
COLO 205 colon = system: COLO 205 colon

Measured: growth

O=C(Cn1nnc2ccccc21)N/N=C/c1c[nH]c2ccccc12
inactive: NCI-H23 lung 71% | NCI-H226 lung 77% | NCI-H322M lung 80% | HOP-62 NSCLC 36.6% | NCI-H460 lung 21% | HOP-92 NSCLC 57.7% | NCI-H522 lung 18.1% | A549/ATCC NSCLC 49% | 786-0 renal 58% | COLO 205 colon 37.2%

COc1ccc2cc(-c3ccnc4c(N=Nc5ccc(Cl)cc5)c(N)nn34)ccc2c1
inactive: NCI-H23 lung 108% | NCI-H226 lung 90.2% | NCI-H322M lung 102% | HOP-62 NSCLC 94.4% | NCI-H460 lung 100% | HOP-92 NSCLC 98.7% | NCI-H522 lung 95.6% | A549/ATCC NSCLC 81.9% | 786-0 renal 106% | COLO 205 colon 110%

CCSc1oc(C)nc1[P+](c1ccccc1)(c1ccccc1)c1ccccc1
inactive: NCI-H23 lung 20.6% | NCI-H226 lung 57.9% | NCI-H322M lung 77% | HOP-62 NSCLC 21.3% | NCI-H460 lung 16.8% | HOP-92 NSCLC 25.3% | NCI-H522 lung 24.8% | A549/ATCC NSCLC 23.2% | 786-0 renal 56.6%
active: COLO 205 colon -7.48%

CCN1C(=O)N(CC)C2C1NN=c1s/c(=C3\C(=O)N(CCC(C)C)c4ccccc43)c(=O)n12 (stereo not given)
inactive: NCI-H23 lung 30.8% | NCI-H226 lung 56.3% | NCI-H322M lung 52.1% | HOP-62 NSCLC 38.9% | HOP-92 NSCLC 40.4% | A549/ATCC NSCLC 14.2% | 786-0 renal 29.1% | COLO 205 colon 12.3%
active: NCI-H460 lung 5.57% | NCI-H522 lung 1.9%

Cc1n[nH]c2ccc(Br)cc2c1=O
inactive: NCI-H23 lung 98.3% | NCI-H226 lung 96.5% | NCI-H322M lung 98.7% | HOP-62 NSCLC 93.9% | NCI-H460 lung 110% | HOP-92 NSCLC 103% | NCI-H522 lung 83.6% | A549/ATCC NSCLC 99% | 786-0 renal 102% | COLO 205 colon 106%

CC1(C)NCCC[C@]2(C)[C@H]3CC[C@H]4[C@H]5[C@H](C(=O)/C=C/c6cccnc6)CCC[C@]5(CO)CC[C@@]4(C)[C@]3(C)CC[C@@H]12
inactive: NCI-H23 lung 77.6% | NCI-H226 lung 96.2% | NCI-H322M lung 85.5% | HOP-62 NSCLC 97.3% | NCI-H460 lung 10.9% | HOP-92 NSCLC 48.1% | NCI-H522 lung 88% | A549/ATCC NSCLC 67% | 786-0 renal 83.8%
active: COLO 205 colon -72.9%

COc1ccc(/C=C/C(=O)c2cc(OC)c(OC)c(OC)c2)cc1OCC(=O)Nc1nc2ccc(OC(F)(F)F)cc2s1
inactive: NCI-H23 lung 11.5% | NCI-H226 lung 40.6% | HOP-92 NSCLC 54.9% | A549/ATCC NSCLC 14.7% | 786-0 renal 58.9% | COLO 205 colon 77%
active: NCI-H322M lung 4.88% | HOP-62 NSCLC -53.3% | NCI-H460 lung -22.9% | NCI-H522 lung -35.5%

COc1ccc2[nH]cc(-c3nc(-c4c[nH]c5c(Cl)nccc45)cs3)c2c1
inactive: NCI-H23 lung 54.1% | NCI-H226 lung 40.3% | NCI-H322M lung 72.2% | HOP-62 NSCLC 61.2% | HOP-92 NSCLC 56.2% | NCI-H522 lung 25.8% | A549/ATCC NSCLC 28.6% | COLO 205 colon 42.2%
active: NCI-H460 lung -3.62% | 786-0 renal 9.87%

CC1=C2[C@@H](CC1)[C@]1(C)O[C@@](c3ccccc3)(C[C@H]1OC(=O)CO)[C@H]2OC(=O)/C=C/c1ccccc1
inactive: NCI-H23 lung 99.3% | NCI-H226 lung 80.8% | NCI-H322M lung 101% | HOP-62 NSCLC 100% | NCI-H460 lung 85.2% | HOP-92 NSCLC 96.2% | NCI-H522 lung 72.3% | A549/ATCC NSCLC 74.4% | 786-0 renal 68.7% | COLO 205 colon 110%

C=CCN1C(=O)c2cccc3c(N4CCOCC4)ccc(c23)C1=O
active: NCI-H23 lung 8.01% | NCI-H226 lung -2.43% | NCI-H322M lung -56.6% | NCI-H460 lung 8.52% | NCI-H522 lung -1.11% | A549/ATCC NSCLC 3.05% | COLO 205 colon -21.8%
inactive: HOP-62 NSCLC 26.4% | HOP-92 NSCLC 21.1% | 786-0 renal 26.2%

CN(C)CCN1C(=O)c2cccc3c(/C=C/CN4C(=O)c5cccc6cccc(c56)C4=O)ccc(c23)C1=O
inactive: NCI-H23 lung 93.8% | NCI-H226 lung 98.7% | NCI-H322M lung 84.3% | HOP-62 NSCLC 88.9% | NCI-H460 lung 93.7% | HOP-92 NSCLC 94.2% | NCI-H522 lung 101% | A549/ATCC NSCLC 85.3% | COLO 205 colon 82.1%
active: 786-0 renal -84.5%

O=C1C(Nc2ccccn2)=C(I)C(=O)c2ncccc21
inactive: NCI-H226 lung 33% | COLO 205 colon 49.2%
active: NCI-H23 lung -35.1% | NCI-H322M lung -31.2% | HOP-62 NSCLC -72.5% | NCI-H460 lung -61.4% | HOP-92 NSCLC -2.25% | NCI-H522 lung -63.1% | A549/ATCC NSCLC -48.8% | 786-0 renal -22.9%

COc1ccc(-c2ccc(-c3ccc(C(=N)N)nc3)s2)cc1Cl
active: HOP-62 NSCLC -30.8% | NCI-H460 lung -80.3% | NCI-H522 lung -47.3% | A549/ATCC NSCLC -32.3% | 786-0 renal -89.7% | COLO 205 colon -56%
inactive: NCI-H23 lung 41.2% | NCI-H226 lung 77.7% | NCI-H322M lung 15.7% | HOP-92 NSCLC 84.4%

O=C(/C=C(O)/C=C/c1cccc2[nH]ccc12)/C=C/c1cccc2[nH]ccc12
inactive: NCI-H23 lung 80.5% | NCI-H226 lung 99.5% | NCI-H322M lung 98.9% | HOP-62 NSCLC 76.4% | NCI-H460 lung 98.3% | HOP-92 NSCLC 62.1% | NCI-H522 lung 34% | A549/ATCC NSCLC 87.5% | 786-0 renal 86% | COLO 205 colon 55.8%

COc1ccc(/C=C2\COc3ccc(O)cc3C2=O)cc1
inactive: NCI-H23 lung 109% | NCI-H226 lung 104% | NCI-H322M lung 100% | HOP-62 NSCLC 103% | NCI-H460 lung 104% | HOP-92 NSCLC 110% | NCI-H522 lung 37.7% | A549/ATCC NSCLC 97.8% | 786-0 renal 92.2% | COLO 205 colon 110%

CC1CCN(C(=S)SCC(=O)NC(=O)c2ccccc2)CC1
inactive: NCI-H23 lung 102% | NCI-H226 lung 109% | NCI-H322M lung 105% | HOP-62 NSCLC 96.7% | NCI-H460 lung 110% | HOP-92 NSCLC 107% | NCI-H522 lung 83.3% | A549/ATCC NSCLC 105% | 786-0 renal 103% | COLO 205 colon 104%

CC1CCN(C(=O)CCCl)c2ccccc21 (stereo not given)
inactive: NCI-H23 lung 90.6% | NCI-H226 lung 105% | NCI-H322M lung 107% | HOP-62 NSCLC 112% | NCI-H460 lung 101% | HOP-92 NSCLC 115% | NCI-H522 lung 84.9% | A549/ATCC NSCLC 96.6% | 786-0 renal 110% | COLO 205 colon 111%

COc1ccc(C(O)c2cc3c(N)c(C(=O)Nc4cccc(Cl)c4C)sc3nc2C)cc1 (stereo not given)
inactive: NCI-H23 lung 25.5% | NCI-H226 lung 54.5% | NCI-H322M lung 39.4% | HOP-62 NSCLC 16.2% | HOP-92 NSCLC 16.2% | A549/ATCC NSCLC 10.5% | 786-0 renal 22.2%
active: NCI-H460 lung -6.01% | NCI-H522 lung -34.9% | COLO 205 colon -23%

O=C1Nc2c(C(=O)O)cccc2/C1=N/c1n[nH]c(=S)s1
inactive: NCI-H23 lung 87.8% | NCI-H226 lung 86.2% | NCI-H322M lung 95.6% | HOP-62 NSCLC 79.7% | NCI-H460 lung 93.4% | HOP-92 NSCLC 96.1% | NCI-H522 lung 81.1% | A549/ATCC NSCLC 85.5% | 786-0 renal 91.3% | COLO 205 colon 118%

CN1CCN(c2ccc3nc4c(nc3c2C(F)(F)F)C(=O)c2ncccc2C4=O)CC1
inactive: NCI-H322M lung 36.6% | HOP-92 NSCLC 27.5% | 786-0 renal 36.7%
active: NCI-H23 lung -39.7% | NCI-H226 lung -78.9% | HOP-62 NSCLC -63.3% | NCI-H460 lung -56.6% | NCI-H522 lung -67.5% | A549/ATCC NSCLC -36.2% | COLO 205 colon -95%

O=S(=O)(NCCNc1nccc(-c2c(-c3cccc(O)c3)nc3occn23)n1)c1ccc(Br)cc1
inactive: NCI-H23 lung 53.2% | NCI-H226 lung 37.1% | NCI-H322M lung 42.3% | HOP-62 NSCLC 45.2% | NCI-H460 lung 31.2% | HOP-92 NSCLC 33.2% | NCI-H522 lung 24.5% | A549/ATCC NSCLC 20.9% | 786-0 renal 45.8% | COLO 205 colon 18.4%

O=C(O)c1cn(C2CC2)c2cc(N3CCN(C(=O)Nc4nc(-c5ccc(Br)cc5)cs4)CC3)c(F)cc2c1=O
active: NCI-H322M lung 6.95% | HOP-92 NSCLC -8.59% | NCI-H522 lung 5.78%
inactive: NCI-H23 lung 12.4% | NCI-H226 lung 18.9% | HOP-62 NSCLC 21.8% | NCI-H460 lung 10.4% | A549/ATCC NSCLC 14.3% | 786-0 renal 27.3% | COLO 205 colon 24.2%

CCOC(=O)C(Cc1ccc(OC)cc1)C(=O)OCC
active: HOP-92 NSCLC -1.28%
inactive: NCI-H23 lung 17.6% | NCI-H226 lung 65.9% | NCI-H322M lung 36.3% | HOP-62 NSCLC 52.8% | NCI-H460 lung 30.4% | NCI-H522 lung 25% | A549/ATCC NSCLC 51.7% | 786-0 renal 39.3% | COLO 205 colon 71.6%

COc1ccc(/C(C)=C(\c2ccc(Cl)cc2)c2ccc(OCCN3CCCCC3)cc2)cc1
active: 786-0 renal -5.84% | COLO 205 colon -4.92%
inactive: NCI-H23 lung 57.9% | NCI-H226 lung 89.4% | NCI-H322M lung 68.8% | HOP-62 NSCLC 68.6% | NCI-H460 lung 24.6% | HOP-92 NSCLC 70.3% | NCI-H522 lung 78.3% | A549/ATCC NSCLC 38.5%

O=C(Oc1ccc(CCl)cc1)c1ccccc1
active: NCI-H23 lung -72.6% | NCI-H226 lung -97.8% | NCI-H322M lung -91.4% | HOP-62 NSCLC -79.2% | NCI-H460 lung -47.5% | HOP-92 NSCLC -89.7% | NCI-H522 lung -65.7% | A549/ATCC NSCLC -68.7% | 786-0 renal -92.5% | COLO 205 colon -72.9%

COc1cc(NC(=O)c2cncnc2Nc2ccc3c(ccn3Cc3ccccn3)c2)cc(OC)c1
inactive: NCI-H23 lung 68.6% | NCI-H226 lung 76.1% | NCI-H322M lung 76.4% | HOP-62 NSCLC 43.9% | NCI-H460 lung 20.5% | HOP-92 NSCLC 54.2% | NCI-H522 lung 38.9% | A549/ATCC NSCLC 53.9% | 786-0 renal 49.4% | COLO 205 colon 44.9%
